Bioassay records deposited in PubChem by National Center for Advancing Translational Sciences (NCATS).
Only some compounds are listed: those with a hit (about 21% of all), similar ones and a draw of the others.
TDP1 cell noCPT = qHTS for Inhibitors of human tyrosyl-DNA phosphodiesterase 1 (TDP1): qHTS in cells in absence of CPT; DT40 Tdp1-/- hTDP1 cells, no CPT, ATP luminescence, 48 h; Potency, µM (series often up to 46.2 µM), for inactives: top-dose activity change, negative = growth inhibition, actives largely listed as inhibitors; 15% of 420,000 active; AID 686978, 2013; also: potency is read from the fitted curve at half-maximal effect; % is scaled to controls: 0 for no effect and ±100 for the full control effect; nearly all actives have a fitted effect of over 55% in size
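Chicken DT40 Tdp1-/- cells stably complemented with human TDP1 were seeded at 400 cells/well with DMSO in place of 20 nM camptothecin. After compound pinning, cells grew at least 48 hr at 37 °C; viability read by CellTiter-Glo luminescence.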
D3 antag = blocks the human D3 dopamine receptor | AID 652054 | D3R cells, DiscoveRx beta-arrestin luminescence, antagonist mode; hits give low values | 2.5% of 360,000 active | max response, negative = inhibition, %; in the data active = max response below about -50%; inconclusive = no clear call, values can overlap the other calls; also: % is scaled to controls: 0 for no effect and ±100 for the full control effect
Target sequence (P35462 whole entry, looked up): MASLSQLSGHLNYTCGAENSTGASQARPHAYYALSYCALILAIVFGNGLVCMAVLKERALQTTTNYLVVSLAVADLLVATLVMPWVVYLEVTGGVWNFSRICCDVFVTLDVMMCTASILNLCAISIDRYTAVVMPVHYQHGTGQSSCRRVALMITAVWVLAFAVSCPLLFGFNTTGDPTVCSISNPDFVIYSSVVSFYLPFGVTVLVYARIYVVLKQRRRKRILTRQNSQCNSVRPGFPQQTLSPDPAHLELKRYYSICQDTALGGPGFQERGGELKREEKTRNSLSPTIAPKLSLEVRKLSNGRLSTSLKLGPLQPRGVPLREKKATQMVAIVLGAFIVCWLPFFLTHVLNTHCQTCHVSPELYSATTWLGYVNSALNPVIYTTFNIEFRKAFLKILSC
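Cells expressing the human receptor were seeded at 1500 cells/well, incubated overnight at 37 degrees C in 5% CO2, then exposed to library compounds with dopamine controls for 90 minutes at 37 degrees C before luminescent detection.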
D3 ag = agonists of human D3 dopamine receptor; P35462; D3R DiscoveRx beta-arrestin cells, luminescence, 90 min; max activation, %; 0.58% of 410,000 active; AID 652048; in the data active = max activation above about 30%; also: 0% is about no effect
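Agonist mode: compounds and dopamine controls were applied to plated cells for 90 min at 37 degrees C after an overnight attachment at 1500 cells/well. Luminescent read-out followed 30 - 60 minutes at room temperature with DiscoveRx detection reagent.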
DT40 TDP1 CPT = growth inhibition of DT40 Tdp1-/-;hTDP1 cells with camptothecin (screen for TDP1 inhibitors); chicken DT40 Tdp1-/-;hTDP1 cells + 20 nM CPT, ATP luminescence, 48 h; Potency, µM (series often up to 46.2 µM), for inactives: top-dose activity change, negative = growth inhibition, hits mostly inhibitors; 12% of 420,000 active; AID 686979; also: potency is read from the fitted curve at half-maximal effect; % is scaled to controls: 0 for no effect and ±100 for the full control effect; nearly all actives have a fitted effect of over 55% in size
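Chicken DT40 Tdp1-/- cells complemented with human TDP1, 400 cells/well, exposed to compounds plus 20 nM camptothecin for at least 48 h at 37 C; viability read as ATP content by CellTiter-Glo luminescence.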
IL-1B inflam inh = inflammasome signaling inhibition, IL-1 beta readout; THP-1 LPS/ATP IL-1B secretion, AlphaLISA, 16 h; hits give low values; activity change, % at 57.5 µM; 4.7% of 360,000 active; AID 743279; in the data active = activity change below about -50%; inconclusive = mostly about -30% to -49%; also: % is scaled to controls: 0 for no effect and ±100 for the full control effect
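THP-1 cells pretreated 1 hr with compounds (up to 57.5 uM final), then stimulated with LPS (250 ng/mL final) plus ATP (1.25 mM final); secreted IL-1B measured by AlphaLISA after 16 hr, decreased signal indicating inhibition.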
ClpP mod = qHTS Assay for Activators of ClpP | Potency, µM (highest dose often 57.5 µM), for inactives: at the top dose activity change, negative = active | purified B. subtilis ClpP, FRET peptide cleavage, 20 min | 1.9% of 340,000 active | AID 651965, 2013; active = well fitted falling curve with a large enough effect; inconclusive = small, poorly fitted or top-dose-only effect; inactive = no such curve, though single readings can be large or run the other way; also: potency is read from the fitted curve at half-maximal effect; the source files actives as falling curves though it sought activators and does not explain the sign; nearly all actives have a fitted effect of over 65% in size
Target sequence (P80244 whole entry, looked up): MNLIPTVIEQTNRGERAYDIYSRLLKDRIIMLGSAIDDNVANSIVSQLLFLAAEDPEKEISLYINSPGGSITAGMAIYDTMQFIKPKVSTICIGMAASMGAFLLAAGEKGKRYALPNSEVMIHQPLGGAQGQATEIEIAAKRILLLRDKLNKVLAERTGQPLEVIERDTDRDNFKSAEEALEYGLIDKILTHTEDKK
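FRET quenching reversal measured ClpP activation: 10 microg/mL B. subtilis ClpP at pH 8 with the FRET-FV decapeptide, read at 430 nm after 320 nm excitation. The 20-min minus 0-min signal was scaled between DMSO/no-enzyme wells and ADEP (5.8 microM final).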
Numbers without * were called inactive; ? = inconclusive; · = no result shown. Unless noted, calls follow the shape of the dose curve; as a rule, active = well fitted inhibition curve with a large enough effect; inconclusive = small, poorly fitted or top-dose-only effect; inactive = flat fitted curve, though single readings scatter.

SMILES | TDP1 cell noCPT | D3 antag | D3 ag | DT40 TDP1 CPT | IL-1B inflam inh | ClpP mod
Cc1ccc(NC(=O)c2oc3ccc(S(=O)(=O)N4CCCCCC4)cc3c2C)cc1Cl | -6.9% | · | -5.4 | -12.4% | · | -10.4%
COc1ccc(NC(=O)C(=O)N/N=C/c2cccnc2)cc1 | -25.0% | 5.4 | 20.0 | 8.4% | 2.2 | ·
O=C(c1ccc(COc2ccc3ccccc3c2)o1)N1N=C(C(F)F)CC1(O)C(F)F (configuration not stated) | 20.6µM* | 11.6 | 8.6 | ? | -1.0 | -1.8%
COc1ccc(C(=O)O)cc1NC(=S)NC(=O)/C=C/c1ccc(C(C)C)cc1 | -12.9% | -9.5 | -5.6 | 23.0% | -66.0* | ·
c1ccn2cc(-c3ccc4c(c3)OCO4)cc2c1 | ? | -6.8 | -1.2 | 16.4µM* | 0.0 | ·
COCCNc1ccnc(-c2ccccc2C)n1 | 1.1% | · | · | -9.1% | · | ·
CCOc1cc(CNCC(O)c2ccccc2)cc(Cl)c1OC (configuration not stated) | -22.8% | 1.8 | -4.8 | ? | 0.0 | 1.6%
CCOC(=O)Cn1c(CN2CCN(c3ccc(OC)cc3)CC2)nc2c1c(=O)[nH]c(=O)n2C | -19.9% | · | -3.5 | -2.4% | · | 1.0%
O=C(O)c1ccn2c(C(=O)c3ccccc3)c(-c3ccccc3)cc2c1 | -11.5% | 1.3 | 9.9 | -0.1% | 9.1 | ·
O=C(Nc1ccc(NC(=O)c2ccccc2O)cc1)Nc1ccc(F)cc1F | -21.0% | -9.0 | -9.4 | -5.1% | -0.4 | -9.5%
COc1cc(/C=C(\C#N)C(=O)Nc2ccc3c(c2)OCCO3)ccc1O | ? | 1.1 | 3.2 | ? | -3.3 | 0.3%
Cc1ccc(C(=O)Nc2c3c(nn2C(C)(C)C)CS(=O)(=O)C3)cc1[N+](=O)[O-] | 14.0% | -10.2 | -1.3 | -7.1% | -20.8 | -3.2%
Cc1ccc(OCCNC(=O)CNC(=O)c2ccc3c(c2)OCO3)cc1 | -15.4% | 11.3 | 3.6 | -6.6% | -6.8 | -4.5%
COC(=O)C1=CN(CCCN2CCCC2=O)C=C(C(=O)OC)C1c1cccs1 | 6.6% | -7.3 | 2.5 | 2.8% | 10.4 | 28.2µM*
CC(=O)SC1CC(=O)N(c2ccc(C(C)(C)C)cc2)C1=O (configuration not stated) | 8.2µM* | -19.3 | 10.2 | 3.26µM* | -4.3 | ·
C[N+]1(CC(=O)OCCCC2CCCCC2)CCCC1 | 20.6µM* | 0.7 | 2.6 | -27.8% | 25.6 | ·
COc1ccc(/[N+]([O-])=C/c2ccco2)cc1 | 16.4µM* | 16.7 | 16.4 | 14.6µM* | -3.2 | -3.0%
O=C(Cn1cnc2c(NC(=O)OCc3ccccc3)ncnc21)NCc1ccccn1 | -23.2% | 0.0 | -2.1 | -22.7% | 9.2 | -3.8%
CC1(c2ccc(Cl)cc2)CC(C)(C)N(C(=O)c2ccccc2)c2ccccc21 (configuration not stated) | ? | · | 3.7 | ? | · | 0.1%
c1coc(CNc2nc(N3CCCCC3)nc3ccccc23)c1 | 18.4µM* | ? | -19.6 | 25.9µM* | -57.8* | 22.4µM*
Oc1ccc(/C=N/Nc2ccc(Cl)nn2)cc1O | 14.6µM* | -1.2 | 16.9 | ? | 44.6 | -1.1%
CC[n+]1c(C)sc2c(C)cc(C)cc21 | ? | ? | -0.3 | 23.1µM* | 93.5 | -3.5%
O=C(Nc1ccc(O)cc1)c1cc2ccccc2c(=O)s1 | 16.4µM* | -4.0 | 6.0 | ? | -26.7 | ·
Cc1ccc(Cl)cc1NC(=O)Nc1nnc(N2CCCC(C)C2)s1 (configuration not stated) | -16.6% | · | -3.4 | -1.5% | · | 0.4%
CCN(Cc1cc2cc(C)ccc2[nH]c1=O)C(=O)c1cccc([N+](=O)[O-])c1 | -17.2% | 13.1 | -11.6 | -4.4% | 10.2 | -1.7%
SMILES | TDP1 cell noCPT | D3 antag | D3 ag | DT40 TDP1 CPT | IL-1B inflam inh | ClpP mod
CC(Cc1ccsc1)NC(=O)CCc1nnc(COc2ccccc2)o1 (configuration not stated) | 7.1% | 1.8 | 21.1 | 2.0% | 13.9 | ·
Cc1c(C)c(C)c(S(=O)(=O)n2[nH]c(=O)c(CCO)c2C)c(C)c1C | ? | 6.0 | 5.5 | 3.4% | -9.8 | ·
Cc1ccc(-n2ncc(C(=O)NCCCN3CCc4ccccc4C3)c2C2CCN(C(=O)OC(C)(C)C)CC2)c(C)c1 | 20.6µM* | · | -40.4 | 20.6µM* | · | 0.1%
Cc1ccc2c(=O)cc(C(=O)Nc3nnc(CC(C)C)s3)oc2c1C | 2.3% | · | -15.2 | 22.5% | · | -0.1%
CC(C)c1ccc(N(C(=O)c2snc(C(N)=O)c2N)C(C(=O)NC2CCCC2)c2ccncc2)cc1 (configuration not stated) | 23.1µM* | -14.5 | -16.6 | 18.4µM* | 40.6 | ·
O=C(NCc1ccc2c(c1)OCO2)c1cc2n(n1)C(C(F)(F)F)CC(c1ccc3c(c1)OCO3)N2 (configuration not stated) | -14.2% | 7.2 | 9.7 | ? | 0.0 | -2.0%
COc1cc(OC)cc(-c2c(-c3cccs3)c3cc(-c4cc(OC)c(OC)c(OC)c4)ccc3n2C)c1 | -51.5% | 33.0 | -14.4 | ? | -16.6 | 3.9%
O=c1nc(-c2ccccc2)c2cc(SC(F)F)ccc2[nH]1 | 0.411µM* | 3.5 | 35.9* | -5.5% | 5.3 | 0.6%
Cc1ccc(C)c(N=C2CCCN2Cc2ccccc2)c1C#N | 16.4µM* | 15.2 | 13.4 | ? | 6.2 | -0.6%
CC(=O)CCN1C(=O)NC2(CCCc3ccccc32)C1=O (configuration not stated) | 9.9% | 9.9 | 6.6 | 1.8% | 10.5 | -0.4%
CN(C)C(CNC(=O)c1ccc(C2SCCS2)cc1)c1ccccc1 (configuration not stated) | -25.9% | -53.5* | -25.8 | ? | -1.8 | ·
O=C(CCN1C(=O)c2ccccc2C1=O)N1CCCCCC1 | -5.9% | -50.6* | -2.6 | -0.4% | -13.7 | -10.1%
Cc1cc(N2CCN(c3ccc(F)cc3)CC2)nc2cc(O)ccc12 | 14.6µM* | 0.0 | -7.0 | 23.1µM* | 23.1 | -22.2%
C=C1NN(Cc2ccccc2)C(=O)N1c1ccc(OCc2ccccc2)cc1 | 11.2µM* | · | · | 11.2µM* | · | -0.3%
Cc1ccccc1NC(=O)C(NS(=O)(=O)c1ccc2c(c1)c(=O)n(C)c(=O)n2C)c1ccccc1 (configuration not stated) | 16.4µM* | ? | -1.8 | ? | -3.5 | -1.6%
Cn1nccc1C(=O)N/N=C/c1c(O)ccc2ccccc12 | 3.26µM* | 7.9 | 16.3 | 4.61µM* | 286.0 | -4.0%
